Results as given in PubChem BioAssay (NCI).
About 83,000 compounds went through this panel and 20% of them were active in at least one assay; those are over-represented in the sample as a whole.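 Plates (96-well) were seeded with cells, treated with compound at one concentration, and incubated for 48 hours before percent growth was determined.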 Activity calls are given as the source filed them. How the source made its calls: active means growth percent below 10; inactive means the rest.

What follows are molecules tested on RPMI-8226 leukemia (assay: NCI-60 one-dose screen, 48 h (100 = growth as untreated, 0 = no growth, -100 = all killed)). Conditions: 10 µM unless noted.

Row | SMILES | growth
1 | O=c1oc2ccc([N+](=O)[O-])cc2cc1Br | 107% (inactive)
2 | O=C1/C(=C/c2ccccc2Br)COc2ccc(O)c(O)c21 | 1.07% (active)
3 | COc1cc2c(c(OC)c1OC)-c1ccc(OC)c(=O)cc1[C@@H](NC(=O)CCl)CC2 | 20.3% (inactive)
4 | CCCCNc1ccc(C#N)c(OCCN(CC)CC)c1 | 93.3% (inactive)
5 | O=C(c1ccccc1)C1C(=O)N2C(=S)N(c3ccccc3)C(=O)C2C1c1ccc(Cl)cc1 (stereo not given) | 103% (inactive)
6 | CCOc1ccc(NC(=O)CSc2oc(-c3ccccc3)nc2S(=O)(=O)c2ccc(F)cc2)cc1 | 73% (inactive)
7 | COc1cc(-n2cc(-c3cc(O)c(C/C=C(\C)CCC=C(C)C)c(O)c3)nn2)cc2c1O[C@]1(C)CC[C@@H](O)C(C)(C)[C@H]1C2 | -17.8% (active)
8 | CCOC(=O)/C=C1\S/C(=N\Nc2cc(=O)[nH]c3ccc(Cl)cc23)N(c2ccccc2)C1=O | 3.83% (active)
9 | O=c1oc2c(cnc3ccccc32)cc1-c1ccsc1 | 96.6% (inactive)
10 | C=CCc1c2c(c(OC)c3ccoc13)C(=O)/C(=C/c1ccccc1OC)O2 | 29.2% (inactive)
11 | CC(=O)Nc1nc2ccc(NS(=O)(=O)c3cccc4c(N(C)C)cccc34)cc2[nH]1 | 43.3% (inactive)
12 | O=C1C(Cl)=C(Oc2ccccc2)C(=O)c2ccccc21 | 35.2% (inactive)
13 | O=C(O)/C(=C\c1ccc(Cl)cc1)c1ccc(Cl)cc1 | 100% (inactive)
14 | OCc1cccc(-c2ccc3ncc(-c4nc(NC5CC5)ncc4F)n3c2)c1 | -29.8% (active)
15 | C=CCn1cc(-c2nc3ccccc3s2)c2cc(-c3ccc4c5c(cccc35)C(=O)N(N)C4=O)ccc21 | 99.3% (inactive)
16 | Cc1ccc(C(C(N)=O)C(C(N)=O)c2ccccc2)cc1 (stereo not given) | 95.4% (inactive)
17 | CC(C)n1cnc2c(=S)nc[nH]c21 | 72.9% (inactive)
18 | CC(C)N1CN2C(=S)NC3C2N(C1)C(=S)N3C (stereo not given) | 91.7% (inactive)
19 | S=C1CCSC(=S)N1CCCN1C(=S)CCSC1=S | 3.38% (active)
20 | CCN1CCN(Cc2cn(CC(=O)Nc3ccc4c(ccn4Cc4ccccc4)c3)nn2)CC1 | 85% (inactive)

Row | SMILES | growth
21 | CCOC(=O)CSc1ncnc2c1c(-c1ccccc1)c(-c1ccccc1)n2-c1ccc(C)cc1 | 37.8% (inactive)
22 | O=C1/C(=C/c2ccc(Cl)c(Cl)c2)CN(C(=O)C(Cl)Cl)C/C1=C\c1ccc(Cl)c(Cl)c1 | -27.9% (active)
23 | CCO/C=N/C1=C(C#N)C(c2ccc(OC)cc2)c2sc3c(F)cccc3c2O1 (stereo not given) | 7.6% (active)
24 | COc1ccc(C(c2cc(OC)c(OC)c(OC)c2)N2CCN(c3ccccc3)CC2)cc1 (stereo not given) | 89.3% (inactive)
25 | CCN(CC)CCOc1ccc(C(=C(C)c2ccc(Cl)cc2)c2ccc(OCCN(CC)CC)cc2)cc1 | -49.8% (active)
26 | CN1CCN(C(=O)c2ccc(NC(=O)Nc3ccc(-c4nc(N5CCOCC5)c5cccn5n4)cc3)cc2)CC1 | -2.3% (active)
27 | Cc1ccc(S(=O)(=O)N2CCCC2CO)cc1 (stereo not given) | 62.6% (inactive)
28 | Nc1c(C(=O)Nc2ccccc2Cl)sc2nc3c(cc12)C(O)CCC3 (stereo not given) | 25.2% (inactive)
29 | Cc1nc2sc(C(=O)Nc3ccccc3)c(N)c2cc1C(=O)c1ccccc1 | 38% (inactive)
30 | O=C1CC(N2C(=O)/C(=C/C(Cl)=C\c3ccc([N+](=O)[O-])cc3)SC2=S)C(=O)N1c1ccc(Cl)cc1 (stereo not given) | -1.96% (active)
31 | Cc1ccc(Cl)cc1Nc1nc(C(F)(F)F)ccc1C(=O)N/N=C/c1cccnc1 | 21% (inactive)
32 | CC(C)(C)n1cc(-c2ccnc(NCCCNS(=O)(=O)c3ccc(F)cc3)c2)c(-c2cccc(F)c2)n1 | 28.1% (inactive)
33 | COC(=O)/C(CCC=C(C)C)=C1\[C@@H](OC(C)=O)C[C@@]2(C)[C@H]1C[C@@H](O)[C@H]1[C@@]3(C)CC[C@H](NCCN)[C@@H](C)[C@@H]3CC[C@@]12C | 70% (inactive)
34 | C=C1C(=O)O[C@H]2[C@H]1CC/C(COC(=O)NCc1ccc(Cn3c(=O)sn(CCI)c3=O)cc1)=C\CC[C@@]1(C)O[C@@H]21 | 29.1% (inactive)
35 | COc1cc(-c2nc(SCC(C)C)nc(Nc3cccc4ccccc34)c2C#N)cc(OC)c1OC | 91.2% (inactive)
36 | Oc1c(Cl)cc(Cl)c2ccc(Cn3cc(-c4ccc(C(F)(F)F)cc4)nn3)nc12 | 0.831% (active)
37 | CC1(C)CC2=C3C=C[C@@H]4[C@@]5(C)CCC(=O)C(C)(C)[C@@H]5CC[C@@]4(C)[C@]3(C)CC[C@@]2(C(=O)O)CC1=O | 31.8% (inactive)
38 | COC(=O)CCC(=O)C(=O)OC | -8.65% [10 mM] (active)
39 | COC(C(=O)[C@@H](O)[C@@H](C)O)[C@@H]1Cc2cc3cc(O[C@H]4C[C@@H](O[C@H]5C[C@@H](O)[C@H](O)C(C)O5)[C@H](O)C(C)O4)cc(O)c3c(O)c2C(=O)[C@H]1O[C@H]1C[C@@H](O[C@H]2C[C@@H](O[C@H]3C[C@@H](OC)[C@H](O)C(C)O3)[C@@H](O)C(C)O2)[C@H](O)C(C)O1 (stereo not given in full) | 50% (inactive)
40 | CC(C)N1CCN(Cc2ccc3c(NNC(=O)c4ccccc4)nc4cc(F)ccc4n23)CC1 | 26.5% (inactive)
